Laboratory results reported in PubChem BioAssay (NCATS).
Results filed as inconclusive are left out. Activity calls are given as the source filed them. Unless noted, the call rests on the fitted dose curve.

Columns and labels:
[1] = molecular target: Lysosomal acid glucosylceramidase (Homo sapiens) (UniProt P04062); assay: Glucocerebrosidase-p2 (AID 348; in the data active means potency below about 10 µM; further: potency means the concentration at half of the fitted maximal effect); conditions: purified GBA, blue fluorogenic substrate, 40 min
Summary of the method: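 Normal human glucocerebrosidase (0.2 nM) with blue fluorogenic substrate (80 uM final) in citrate/phosphate pH 5.9 with 10mM sodium taurocholate, 0.01% tween-20; 40 min RT, NaOH/glycine stop; fluorescence Ex 365/Em 440; AC50 from a titration from 0.6 nM upwards.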

[2] = AP1 Signaling Pathway (AID 357; active means well fitted curve in either direction with a large enough effect, not every such curve was filed as active;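 further: ME-180 reporter cells stimulated with EGF at its EC50 level; on the % scale 0 is the no-effect control and ±100 the full control effect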); conditions: ME-180 AP-1-bla reporter, EGF-induced, beta-lactamase ratio, 5 h; at 7.69 µM (top of the series) unless noted
Summary of the method: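 Cells are seeded overnight, exposed to compound titrations and an EC50 level of EGF for 5 hours at 37 °C, then loaded with CCF4 dye for 2.5 hours. Beta-lactamase activity under the AP-1 element is read as a blue/green ratio.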

[3] = molecular target: Cytochrome P450 1A2 (Homo sapiens) (UniProt P05177); assay: p450-cyp1a2 (AID 410); conditions: recombinant CYP1A2, luciferin-ME demethylation, luminescence; series mostly up to 57 µM; further: potency means the concentration at half of the fitted maximal effect;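 on activity change, negative = inhibition: -100% = full effect of reference inhibitor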
Summary of the method: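 Luminescent demethylation readout: Luciferin-ME (100uM, equal to Km) turned over by 20nM CYP1A2 for 60 min at room temperature after NADPH regeneration addition, following 10 min compound preincubation. Normalization used 57 uM furafylline as full inhibition.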

[4] = Stat Signaling Pathway (AID 446; active means well fitted curve in either direction with a large enough effect, not every such curve was filed as active;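 further: ME-180 cervical cancer cells given 40 pM IL-6 alongside compound; SIE-controlled beta-lactamase reporter measured as 460/530 nm FRET emission ratio; on the % scale 0 is the no-effect control and ±100 the full control effect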); conditions: ME-180 SIE beta-lactamase reporter, IL-6 stimulated, 5 h; at 7.69 µM (top of the series) unless noted
Summary of the method: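 FRET read-out (405 nm excitation, 460/530 nm emission) of a beta-lactamase reporter under a STAT-inducible element in ME-180 cervical carcinoma cells. Cells with compound receive 40 pM IL-6 for 5 h. Values are normalised to AC90 stimulation and AC90 JAK-inhibitor controls.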

[5] = molecular target: Glucocorticoid receptor (Homo sapiens) (UniProt P04150); assay: GR-EFC Redistribution (AID 451); conditions: CHO-K1 GR-EFC translocation, beta-gal luminescence, 2 h; further: potency means the concentration at half of the fitted maximal effect
Summary of the method: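 CHO-K1 cells stably expressing nuclear-localized β-gal enzyme acceptor and GR fused C-terminally to the enzyme donor fragment; ligand-driven nuclear translocation restores β-gal by complementation. Compounds titrated up to 46 uM final, 2 h at 37 °C; luminescence read.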

[6] = molecular target: Mitogen-activated protein kinase 10 (Mus musculus) (UniProt Q61831); assay: JNK3 AlphaScreen Assay (AID 530; active means well fitted curve in either direction with a large enough effect, not every such curve was filed as active;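 further: kinase came from lysate of stimulated human HepG2 cells; signal reports phosphorylation of biotinylated GST-cJun 1-79 at Ser73 with 10 µM ATP; on the % scale 0 is the no-effect control and ±100 the full control effect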); conditions: JNK3 lysate, c-Jun phosphorylation; series mostly up to 57.1 µM
Summary of the method: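 Phosphorylation of biotinylated GST-cJun(1-79) at Ser73 is measured by AlphaScreen proximity luminescence. Enzyme is JNK3 in HepG2 lysates activated with interleukin-1beta and tumor necrosis factor alpha; ATP is 10 uM final.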

[7] = molecular target: 3',5'-cyclic-AMP phosphodiesterase 4B (Homo sapiens) (UniProt Q07343); assay: qHTS Assay for Inhibitors of PDE-IV (AID 607; active means well fitted activation curve with a large enough effect in the main read-out, with a control signal flat, not every such curve was filed as active; further: potency means the concentration at half of the fitted maximal effect); conditions: HEK293 ACTOne CNG channel cells, membrane potential fluorescence; series mostly up to 22.9 µM
Summary of the method: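 Cell-based read-out of cAMP via a modified cyclic nucleotide-gated channel and membrane potential dye (535/590 nm) in HEK293 cells expressing PDE4 endogenously. Compounds tested up to 22.9 uM final; 100 uM RO 20-1724 reference.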

[8] = molecular target: Cytochrome P450 2C19 (Homo sapiens) (UniProt P33261); assay: qHTS Assay for Inhibitors and Substrates of Cytochrome P450 2C19 (AID 899; active means well fitted curve in the direction sought with a large enough effect; an effect the other way counts as inactive or inconclusive; further: potency means the concentration at half of the fitted maximal effect; nearly all actives have a fitted effect of over 60% in size); conditions: recombinant CYP2C19, luciferin-H EGE luminescence; series mostly up to 57.1 µM
Summary of the method: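 NADPH-dependent conversion of Luciferin-H EGE (10uM, at KM) by 5nM enzyme in 50mM KPO4, 60 min at 37C following 10 min compound preincubation. Stopped with luciferin detection buffer; luminescence read after 20 min.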

[9] = qHTS Assay for Identification of Small Molecule Agonists for Hypoxia Response Element Signaling Pathway (AID 914; active means well fitted activation curve with a large enough effect in the signal ratio, with a control signal flat, not every such curve was filed as active; the % refers to the signal ratio; further: potency means the concentration at half of the fitted maximal effect; on activation: % of control where 0% means no effect); conditions: ME-180 (cervical carcinoma) HRE-bla reporter, beta-lactamase ratio, CoCl2, 17 h; activation: stronger effect = higher value
Summary of the method: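 Read-out: CCF4 FRET ratio of 460nm to 530nm emission (excitation 405nm) after 2.5 hours at room temperature, taken from HRE-bla ME-180 cells that had been exposed to compound and EC50 CoCl2 for 17 hours.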

[10] = qHTS Assay for Lipid Storage Modulators (AID 1519); conditions: Drosophila S3 cells, BODIPY lipid droplet/cell ratio, laser cytometry, cells loaded with oleic acid; for activity change, negative = inhibition: at 57.5 µM (top of the series)
Summary of the method: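 Cells seeded at 5,000 per well were treated with compounds over a concentration series and loaded with oleic acid (400 uM, as added). Lipid droplet fluorescence (488 nm excitation, 500-530 nm channel) was read by laser-scanning cytometry and normalized to 20 uM Triacsin C.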

[11] = Primary qHTS for small molecule stabilizers of the endoplasmic reticulum resident proteome: Secreted ER Calcium Modulated Protein (SERCaMP) assay (AID 1508630; active means well fitted curve in the direction sought with a large enough effect; an effect the other way counts as inactive or inconclusive; further: on the % scale 0 is the no-effect control and ±100 the full control effect); conditions: SH-SY5Y GLuc-SERCaMP (Gaussia luciferase released on ER calcium loss) secretion, thapsigargin, luminescence; series mostly up to 38.4 µM
Summary of the method: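 The SH-SY5Y reporter protocol was run at 3 concentrations up to 38.3 uM (primary) or 11 concentrations (follow-up): 16 h compound, 100 nM thapsigargin for 4 h, then extracellular luciferase luminescence.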

[12] = molecular target: Cytochrome P450 2D6 (Homo sapiens) (UniProt P10635); assay: qHTS Assay for Inhibitors and Substrates of Cytochrome P450 2D6 (AID 891; active means well fitted curve in the direction sought with a large enough effect; an effect the other way counts as inactive or inconclusive; further: potency means the concentration at half of the fitted maximal effect; nearly all actives have a fitted effect of over 60% in size); conditions: recombinant CYP2D6, luciferin-ME EGE luminescence; series mostly up to 57.1 µM
Summary of the method: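 Luminescent read-out of luciferin formed by 5 nM human CYP2D6 demethylating 30 uM Luciferin-ME EGE (Km level) over 60 min at room temperature after NADPH regeneration addition. Data normalized to full inhibition by 1.43 uM quinidine.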

[13] = molecular target: Cytochrome P450 3A4 (Homo sapiens) (UniProt P08684); assay: qHTS Assay for Activators of Cytochrome P450 3A4 (AID 885; active means well fitted curve in the direction sought with a large enough effect; an effect the other way counts as inactive or inconclusive; further: nearly all actives have a fitted effect of over 65% in size); conditions: recombinant CYP3A4, Luciferin-PPXE luminescence, 60 min; series mostly up to 57.1 µM
Summary of the method: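 Luminescent readout of luciferin formed from 25 uM Luciferin-PPXE (KM level) by 20 nM CYP3A4 in 200 mM KPO4, with 60 min NADPH-driven reaction at room temperature after 10 min compound exposure. Ketoconazole (57 uM) defined 100% inhibition.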

[14] = measured here: cell count channel max response
[15] = measured here: lipid channel max response

Sequence of Cytochrome P450 2D6 (Homo sapiens) (P10635 whole entry, looked up): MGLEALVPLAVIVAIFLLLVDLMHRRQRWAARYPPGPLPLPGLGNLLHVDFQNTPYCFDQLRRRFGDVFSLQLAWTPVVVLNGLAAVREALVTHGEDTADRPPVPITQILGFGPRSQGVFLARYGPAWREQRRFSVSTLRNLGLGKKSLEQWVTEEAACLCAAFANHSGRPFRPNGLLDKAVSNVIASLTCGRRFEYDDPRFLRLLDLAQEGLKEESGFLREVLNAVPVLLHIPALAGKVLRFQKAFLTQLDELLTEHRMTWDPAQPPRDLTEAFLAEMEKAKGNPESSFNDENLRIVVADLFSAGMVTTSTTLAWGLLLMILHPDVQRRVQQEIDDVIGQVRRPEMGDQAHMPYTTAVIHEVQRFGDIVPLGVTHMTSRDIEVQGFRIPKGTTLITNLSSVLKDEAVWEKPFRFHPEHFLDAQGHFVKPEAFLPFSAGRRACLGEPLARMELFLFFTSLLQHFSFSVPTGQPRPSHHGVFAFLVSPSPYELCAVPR
Sequence of 3',5'-cyclic-AMP phosphodiesterase 4B (Homo sapiens) (Q07343 whole entry, looked up): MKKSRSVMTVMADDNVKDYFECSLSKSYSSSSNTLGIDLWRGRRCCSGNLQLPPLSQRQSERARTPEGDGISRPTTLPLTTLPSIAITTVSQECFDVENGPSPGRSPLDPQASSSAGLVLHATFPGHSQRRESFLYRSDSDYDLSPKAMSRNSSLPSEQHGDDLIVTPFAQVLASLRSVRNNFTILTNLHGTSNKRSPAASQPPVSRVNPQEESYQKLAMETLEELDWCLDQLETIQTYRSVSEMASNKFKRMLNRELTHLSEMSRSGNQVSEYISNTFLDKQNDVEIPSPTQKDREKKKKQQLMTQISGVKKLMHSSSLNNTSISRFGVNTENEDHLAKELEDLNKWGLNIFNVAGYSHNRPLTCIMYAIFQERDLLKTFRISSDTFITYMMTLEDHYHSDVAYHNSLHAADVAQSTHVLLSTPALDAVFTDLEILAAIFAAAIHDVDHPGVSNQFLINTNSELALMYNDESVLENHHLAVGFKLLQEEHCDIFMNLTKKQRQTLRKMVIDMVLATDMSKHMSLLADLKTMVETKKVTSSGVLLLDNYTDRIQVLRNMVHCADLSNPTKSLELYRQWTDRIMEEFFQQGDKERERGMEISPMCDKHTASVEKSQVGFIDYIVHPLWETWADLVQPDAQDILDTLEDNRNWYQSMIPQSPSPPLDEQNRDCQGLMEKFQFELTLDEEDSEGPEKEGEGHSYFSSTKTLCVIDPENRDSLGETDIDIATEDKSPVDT
Sequence of Glucocorticoid receptor (Homo sapiens) (P04150 whole entry, looked up, the tested form may be a part): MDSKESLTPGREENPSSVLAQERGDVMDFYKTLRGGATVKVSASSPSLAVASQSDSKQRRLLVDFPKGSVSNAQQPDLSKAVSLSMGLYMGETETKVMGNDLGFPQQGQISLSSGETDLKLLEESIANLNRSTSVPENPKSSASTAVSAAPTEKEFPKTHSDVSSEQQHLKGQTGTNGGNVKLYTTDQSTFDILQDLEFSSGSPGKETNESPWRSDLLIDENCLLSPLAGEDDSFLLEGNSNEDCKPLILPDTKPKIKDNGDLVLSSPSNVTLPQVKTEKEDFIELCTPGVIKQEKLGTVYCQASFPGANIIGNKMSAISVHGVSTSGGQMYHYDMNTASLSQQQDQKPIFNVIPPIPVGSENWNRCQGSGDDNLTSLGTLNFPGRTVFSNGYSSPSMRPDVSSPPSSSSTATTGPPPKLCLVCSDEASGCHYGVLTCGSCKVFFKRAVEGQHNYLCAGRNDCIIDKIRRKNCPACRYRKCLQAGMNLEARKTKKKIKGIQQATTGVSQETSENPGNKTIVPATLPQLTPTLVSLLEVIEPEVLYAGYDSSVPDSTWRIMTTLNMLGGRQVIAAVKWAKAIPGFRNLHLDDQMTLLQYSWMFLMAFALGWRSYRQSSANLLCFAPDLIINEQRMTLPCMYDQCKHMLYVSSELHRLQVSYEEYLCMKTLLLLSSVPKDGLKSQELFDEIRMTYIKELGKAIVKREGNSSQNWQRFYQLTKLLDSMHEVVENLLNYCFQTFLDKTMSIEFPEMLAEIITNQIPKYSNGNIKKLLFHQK
Sequence of Cytochrome P450 1A2 (Homo sapiens) (P05177 whole entry, looked up): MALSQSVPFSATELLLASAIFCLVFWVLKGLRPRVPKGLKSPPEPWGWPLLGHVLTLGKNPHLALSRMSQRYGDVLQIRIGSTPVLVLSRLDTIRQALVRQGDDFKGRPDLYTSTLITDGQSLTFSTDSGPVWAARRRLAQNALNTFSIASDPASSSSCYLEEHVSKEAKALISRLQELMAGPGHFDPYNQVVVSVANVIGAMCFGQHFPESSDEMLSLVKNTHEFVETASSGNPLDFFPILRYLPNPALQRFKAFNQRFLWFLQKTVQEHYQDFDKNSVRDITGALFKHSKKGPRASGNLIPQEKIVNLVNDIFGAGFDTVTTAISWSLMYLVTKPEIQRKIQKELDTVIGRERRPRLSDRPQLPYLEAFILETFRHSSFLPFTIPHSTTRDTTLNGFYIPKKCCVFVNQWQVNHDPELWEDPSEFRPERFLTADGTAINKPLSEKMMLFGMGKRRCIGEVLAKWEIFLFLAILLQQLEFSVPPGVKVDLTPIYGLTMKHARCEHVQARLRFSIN
Sequence of Lysosomal acid glucosylceramidase (Homo sapiens) (P04062 whole entry, looked up): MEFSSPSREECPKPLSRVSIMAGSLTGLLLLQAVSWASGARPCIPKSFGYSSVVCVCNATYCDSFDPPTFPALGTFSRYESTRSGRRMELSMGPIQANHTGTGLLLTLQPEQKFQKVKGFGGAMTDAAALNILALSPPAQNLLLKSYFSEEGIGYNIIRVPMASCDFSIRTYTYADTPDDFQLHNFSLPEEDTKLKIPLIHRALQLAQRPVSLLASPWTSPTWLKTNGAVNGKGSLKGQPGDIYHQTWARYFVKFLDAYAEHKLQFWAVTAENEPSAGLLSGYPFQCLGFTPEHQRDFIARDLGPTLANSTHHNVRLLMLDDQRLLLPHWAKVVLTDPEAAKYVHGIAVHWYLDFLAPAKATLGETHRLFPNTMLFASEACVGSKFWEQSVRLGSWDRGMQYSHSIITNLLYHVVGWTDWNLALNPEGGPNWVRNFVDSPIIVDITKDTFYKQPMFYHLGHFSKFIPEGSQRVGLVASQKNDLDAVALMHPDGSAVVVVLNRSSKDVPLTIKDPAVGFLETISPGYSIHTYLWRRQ
Sequence of Cytochrome P450 3A4 (Homo sapiens) (P08684 whole entry, looked up): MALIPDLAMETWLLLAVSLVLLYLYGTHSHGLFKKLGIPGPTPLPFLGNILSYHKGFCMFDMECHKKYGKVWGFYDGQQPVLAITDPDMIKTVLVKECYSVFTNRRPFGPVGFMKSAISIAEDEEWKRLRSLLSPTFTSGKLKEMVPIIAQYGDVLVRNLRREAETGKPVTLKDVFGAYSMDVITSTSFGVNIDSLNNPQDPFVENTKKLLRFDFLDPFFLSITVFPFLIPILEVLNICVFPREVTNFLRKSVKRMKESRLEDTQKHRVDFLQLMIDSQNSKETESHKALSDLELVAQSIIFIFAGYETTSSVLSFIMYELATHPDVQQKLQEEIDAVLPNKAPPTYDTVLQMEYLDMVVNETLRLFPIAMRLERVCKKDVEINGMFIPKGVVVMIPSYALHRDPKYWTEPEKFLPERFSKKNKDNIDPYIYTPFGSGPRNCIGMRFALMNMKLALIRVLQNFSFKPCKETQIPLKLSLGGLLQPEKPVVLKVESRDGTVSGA
Sequence of Cytochrome P450 2C19 (Homo sapiens) (P33261 whole entry, looked up): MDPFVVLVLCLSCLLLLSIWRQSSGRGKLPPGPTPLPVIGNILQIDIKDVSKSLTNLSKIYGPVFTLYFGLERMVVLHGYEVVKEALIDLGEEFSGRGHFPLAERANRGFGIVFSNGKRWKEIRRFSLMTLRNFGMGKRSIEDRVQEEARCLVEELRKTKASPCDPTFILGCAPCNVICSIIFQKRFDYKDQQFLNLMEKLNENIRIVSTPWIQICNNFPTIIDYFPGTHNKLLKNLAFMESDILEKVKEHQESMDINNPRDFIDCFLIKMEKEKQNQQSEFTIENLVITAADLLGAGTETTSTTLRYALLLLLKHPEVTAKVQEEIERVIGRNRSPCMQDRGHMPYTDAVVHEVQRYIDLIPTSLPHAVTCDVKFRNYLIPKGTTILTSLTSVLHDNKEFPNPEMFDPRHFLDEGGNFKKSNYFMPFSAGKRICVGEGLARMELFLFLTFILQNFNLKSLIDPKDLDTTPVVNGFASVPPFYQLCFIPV

O=S(=O)(c1ccccc1)N1CCC2(CCCN(c3ccccn3)C2)CC1
25.4%: max response [10, 15]
17.9%: max response [10, 14]
inactive: Potency [1] > 11.4 µM | activity change, negative = inhibition [2] -6.83% | activity, negative = inhibition [4] -6.34% | Potency [5] > 46 µM | Potency [6] | Potency [7] | activation [9] -11.6% | activity change, negative = inhibition [10] 5.71% | outcome [11]
active: Potency [3] 7.94 µM | Potency [8] 0.158 µM

COc1ccccc1CN1CCC2(CC1)CCN(C(=O)c1cccn1C)CC2
8.04%: max response [10, 15]
inactive: Potency [1] > 11.4 µM | activity change, negative = inhibition [2] 6.08% | Potency [3] | activity, negative = inhibition [4] -5.76% | Potency [5] > 46 µM | Potency [6] | Potency [7] | activity change, negative = inhibition [10] -1.94% | outcome [11]
active: Potency [12] 3.98 µM
8.14%: max response [10, 14]

COc1ccccc1CN1CCCC2(CCN(C(C)=O)CC2)C1
active: Potency [3] 25.1 µM | Potency [12] 3.16 µM
13%: max response [10, 15]
inactive: Potency [1] > 11.4 µM | activity change, negative = inhibition [2] 0.608% | activity, negative = inhibition [4] 9.98% | Potency [5] > 46 µM | Potency [6] | Potency [7] | activity change, negative = inhibition [10] 0.567% | outcome [11]
7.93%: max response [10, 14]

COC(=O)N1CCC2(CCCN(Cc3nccs3)C2)CC1
2.22%: max response [10, 14]
inactive: Potency [1] > 11.4 µM | activity change, negative = inhibition [2] -9.45% | Potency [3] | activity, negative = inhibition [4] -5.19% | Potency [5] > 46 µM | Potency [6] | Potency [13] | activity change, negative = inhibition [10] 5.26% | outcome [11]
10.9%: max response [10, 15]

O=C(c1cccc(F)c1)N1CCC2(CC1)CN(Cc1ccccc1)C2
inactive: Potency [1] > 11.4 µM | activity change, negative = inhibition [2] 0.919% | Potency [3] | activity, negative = inhibition [4] 0.079% | Potency [5] > 46 µM | Potency [6] | Potency [7] | activity change, negative = inhibition [10] -1.4% | outcome [11]
-5.75%: max response [10, 14]
active: Potency [12] 5.01 µM
-4.23%: max response [10, 15]

CN(C)c1ncc2nc(-c3ccc(F)cc3)c(=O)n(C3CC3)c2n1
13.7%: max response [10, 15]
active: Potency [3] 1.58 µM | Potency [7] 2 µM | Potency [9] 2.51 µM
10.2%: max response [10, 14]
inactive: Potency [1] > 11.4 µM | activity change, negative = inhibition [2] 18.2% | Potency [5] > 46 µM | Potency [6] | activity change, negative = inhibition [10] 2.01% | outcome [11]

CC(C)CN1CCCC2(CCN(C(=O)c3cc(C(F)(F)F)cc(C(F)(F)F)c3)CC2)C1
inactive: Potency [1] > 11.4 µM | activity change, negative = inhibition [2] -4.78% | activity, negative = inhibition [4] -8.44% | Potency [5] > 46 µM | Potency [6] | Potency [13] | activation [9] -20.4% | activity change, negative = inhibition [10] 2.29% | outcome [11]
active: Potency [3] 12.6 µM
11.6%: max response [10, 14]
17.9%: max response [10, 15]
